The panel holds about 83,000 compounds, 20% with a hit somewhere; the sample as a whole holds those more often.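 Percent growth is the endpoint: 0 to 100 indicates growth inhibition (40 means 60% inhibition), 0 means no net growth, and negative values indicate cell death.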 The source made the active and inactive calls. Rule for the calls: active = growth percent below 10; inactive = the rest.
Columns and labels:
Assay in all cases: NCI-60 one-dose screen, 48 h (100 = growth as untreated, 0 = no growth, -100 = all killed)
Conditions in all cases: 10 µM unless noted
SK-MEL-2 melanoma = test system: SK-MEL-2 melanoma
EKVX NSCLC = test system: EKVX NSCLC
SN12C renal = test system: SN12C renal
UO-31 renal = test system: UO-31 renal
TK-10 renal = test system: TK-10 renal
CAKI-1 renal = test system: CAKI-1 renal
A498 renal = test system: A498 renal
CCRF-CEM leukemia = test system: CCRF-CEM leukemia
MOLT-4 leukemia = test system: MOLT-4 leukemia
ACHN renal = test system: ACHN renal

Measured: growth

O=S(=O)(Nc1ccc(Br)c(Cl)c1)c1ccc(-c2cnc(C3CC3)o2)cc1
inactive: SK-MEL-2 melanoma 34.4% | EKVX NSCLC 33.9% | SN12C renal 41.1% | UO-31 renal 47.5% | TK-10 renal 51.5% | CAKI-1 renal 30.9% | CCRF-CEM leukemia 19.3% | MOLT-4 leukemia 27.6%
active: A498 renal -18.2%

Cc1cc(C)nc(SC2=C(Nc3ccc(O)cc3)C(=O)N(Cc3ccccc3)C2=O)n1
inactive: SK-MEL-2 melanoma 96.1% [40 µM] | EKVX NSCLC 77.4% [40 µM] | SN12C renal 94.3% [40 µM] | UO-31 renal 70.8% [40 µM] | TK-10 renal 110% [40 µM] | CAKI-1 renal 64.4% [40 µM] | A498 renal 112% [40 µM] | CCRF-CEM leukemia 39.1% [40 µM] | MOLT-4 leukemia 58% [40 µM]

Oc1cccc2ccc(N/N=C/c3cc(CN4CCOCC4)c(O)c4ncccc34)nc12
active: UO-31 renal -4.14% | MOLT-4 leukemia 9.34%
inactive: SK-MEL-2 melanoma 25% | EKVX NSCLC 23.4% | SN12C renal 20.2% | TK-10 renal 23% | CAKI-1 renal 11.5% | A498 renal 21.3% | CCRF-CEM leukemia 16.6%

CC1=C(O)C(=O)C(C(C#N)(C#N)C(C#N)C#N)C1 (centres undefined)
inactive: SK-MEL-2 melanoma 83.9% | EKVX NSCLC 95.3% | SN12C renal 100% | UO-31 renal 94.3% | TK-10 renal 105% | A498 renal 97.1% | CCRF-CEM leukemia 112% | MOLT-4 leukemia 100%

C=CC(=O)Nc1cccc(-c2nc(SC)nc(NCc3ccccc3)c2C#N)c1
inactive: SK-MEL-2 melanoma 60.8% | EKVX NSCLC 44% | SN12C renal 42.1% | UO-31 renal 31.1% | TK-10 renal 69.1% | CCRF-CEM leukemia 60.3% | MOLT-4 leukemia 49.1%
active: A498 renal -1.24%

COc1ccc(O)c(N=Nc2nccs2)c1
inactive: SK-MEL-2 melanoma 91.6% | EKVX NSCLC 54.3% | SN12C renal 99.4% | UO-31 renal 61.1% | TK-10 renal 106% | A498 renal 88.4%
active: CCRF-CEM leukemia 3.48% | MOLT-4 leukemia 7.26%

O=C1/C(=C/C(Cl)=C/c2ccccc2)SC(=S)N1CCc1ccc(O)cc1
inactive: SK-MEL-2 melanoma 12.8% | EKVX NSCLC 11% | TK-10 renal 16.8%
active: SN12C renal 6.85% | UO-31 renal -84.5% | CAKI-1 renal -15.7% | A498 renal -0.593% | CCRF-CEM leukemia 9.68% | MOLT-4 leukemia 9.33%

O=C1/C(=C/N2N=C(c3ccc4ccccc4c3)CC2c2ccccc2O)SC(=S)N1c1cccnc1 (centres undefined)
inactive: SK-MEL-2 melanoma 100% | EKVX NSCLC 43.2% | SN12C renal 39.5% | TK-10 renal 60.1% | ACHN renal 43.6% | CAKI-1 renal 41.9% | A498 renal 14.3% | CCRF-CEM leukemia 11.7% | MOLT-4 leukemia 19.2%

Cn1ccnc1C(=O)/C=C/c1ccccc1
inactive: SK-MEL-2 melanoma 46.9% | SN12C renal 41.6% | TK-10 renal 15.3% | CAKI-1 renal 11.7% | MOLT-4 leukemia 70%
active: EKVX NSCLC -9.85% | UO-31 renal -33.7% | A498 renal -15.9% | CCRF-CEM leukemia 9.1%

Cn1cc(C(=O)c2nc(-c3c[nH]c4ccc(Br)cc34)no2)c2cc(F)ccc21
inactive: SK-MEL-2 melanoma 97.5% | EKVX NSCLC 73.2% | SN12C renal 92.8% | TK-10 renal 115% | ACHN renal 89.6% | CAKI-1 renal 80.1% | A498 renal 107% | CCRF-CEM leukemia 100% | MOLT-4 leukemia 94.8%

COc1ccc(/C=C/c2nc(-c3n[nH]c(=O)n3-c3ccccc3)c3ccccc3n2)cc1
inactive: SK-MEL-2 melanoma 99.2% | EKVX NSCLC 94.6% | SN12C renal 91.5% | UO-31 renal 79.8% | TK-10 renal 108% | ACHN renal 102% | CCRF-CEM leukemia 90% | MOLT-4 leukemia 95%

COc1ccc(/C=C\c2cc(OC)c(OC)c(OC)c2)cc1OCC(=O)Nc1ccc2nc(C)sc2c1
active: SK-MEL-2 melanoma -1.27% | UO-31 renal 5.67% | TK-10 renal 1.02%
inactive: EKVX NSCLC 66.8% | SN12C renal 51.8% | CAKI-1 renal 23% | A498 renal 80.1% | CCRF-CEM leukemia 15.5% | MOLT-4 leukemia 22.7%

CC(O)CN(CC(C)O)c1ccc2c(c1)Cc1cc([N+](=O)[O-])ccc1-2 (centres undefined)
inactive: SK-MEL-2 melanoma 95.9% | EKVX NSCLC 74.8% | SN12C renal 99.6% | UO-31 renal 63.2% | TK-10 renal 97.3% | CAKI-1 renal 84.6% | CCRF-CEM leukemia 106% | MOLT-4 leukemia 69.8%

COC(=O)c1cccc(NC(=O)c2ccc(-c3cccc(N)c3)o2)c1
inactive: SK-MEL-2 melanoma 98.3% | EKVX NSCLC 94.5% | SN12C renal 94% | UO-31 renal 83% | TK-10 renal 125% | CAKI-1 renal 91.3% | A498 renal 105% | CCRF-CEM leukemia 71.7% | MOLT-4 leukemia 85.9%

Nc1n[nH]c2ccc([C@@H]3Nc4cc5c(cc4[C@H]4C6CCC(C6)[C@@H]34)C(=O)NC5)cc12 (some centres undefined)
inactive: SK-MEL-2 melanoma 48.8% | EKVX NSCLC 48.9% | SN12C renal 38.4% | UO-31 renal 54.9% | TK-10 renal 89.3% | ACHN renal 34.4% | CCRF-CEM leukemia 10.5% | MOLT-4 leukemia 14.7%

CN(C)c1ccc(N=Nc2ccccn2)c(O)c1
inactive: SK-MEL-2 melanoma 27.1% | EKVX NSCLC 17% | SN12C renal 11.3% | TK-10 renal 38.9% | A498 renal 48.2%
active: UO-31 renal -8.47% | CCRF-CEM leukemia 2.26% | MOLT-4 leukemia 2.31%

c1ccc(Cn2cc(-c3nc4ccccc4s3)c3cccnc32)cc1
inactive: SK-MEL-2 melanoma 102% | EKVX NSCLC 80.5% | SN12C renal 94.5% | UO-31 renal 76.7% | TK-10 renal 118% | CAKI-1 renal 92.9% | A498 renal 104% | CCRF-CEM leukemia 112% | MOLT-4 leukemia 105%

Cc1ncc(C(=O)Nc2ccc(CN3CCN(C)CC3)c(C(F)(F)F)c2)cc1C#Cc1cnc2cccnn12
active: SK-MEL-2 melanoma -55.4% | EKVX NSCLC -3.95% | SN12C renal 0.116% | UO-31 renal 1.45% | TK-10 renal -3.71% | CAKI-1 renal -16.7% | CCRF-CEM leukemia 5.77% | MOLT-4 leukemia -0.188%

Nc1ccc(-c2cc3c(Nc4ccc(Oc5cccc(C(F)(F)F)c5)c(Cl)c4)ncnc3s2)cc1
inactive: SK-MEL-2 melanoma 88.1% | EKVX NSCLC 54.8% | SN12C renal 57.3% | UO-31 renal 47.3% | TK-10 renal 90.3% | CAKI-1 renal 60.3% | A498 renal 89.5% | CCRF-CEM leukemia 48.9% | MOLT-4 leukemia 48.2%

Cc1cc(N2CCOCC2)nc(NCc2cc(Nc3ccnc4cc(Cl)ccc34)ccc2F)n1
active: SK-MEL-2 melanoma -61.6% | EKVX NSCLC 9.33% | SN12C renal -72.7% | UO-31 renal -50.8% | TK-10 renal -14.7% | CAKI-1 renal 3.58% | A498 renal -57.8% | CCRF-CEM leukemia -10.4% | MOLT-4 leukemia -30.3%

N#C/C(=C\c1ccc(-c2cc(C(F)(F)F)ccc2Cl)o1)c1nc(-c2ccco2)cs1
inactive: SK-MEL-2 melanoma 103% | EKVX NSCLC 91.6% | SN12C renal 99% | UO-31 renal 87.9% | TK-10 renal 121% | CAKI-1 renal 86.2% | A498 renal 105% | CCRF-CEM leukemia 103% | MOLT-4 leukemia 101%

Cc1nc2c3c(-c4ccccc4)c(-c4ccccc4)oc3ncn2n1
inactive: SK-MEL-2 melanoma 101% | EKVX NSCLC 88.9% | SN12C renal 96.5% | UO-31 renal 83.9% | TK-10 renal 108% | CAKI-1 renal 88.6% | A498 renal 67.9% | CCRF-CEM leukemia 96.7% | MOLT-4 leukemia 89.9%

COc1cc2c(cc1-c1c(C)noc1C)ncc1nc(C3CCOCC3)n([C@@H](C)COC(F)F)c12
active: UO-31 renal -38.3% | CAKI-1 renal -11.1% | A498 renal -6.79%
inactive: SK-MEL-2 melanoma 76.4% | EKVX NSCLC 55.8% | SN12C renal 66.5% | TK-10 renal 26.6% | CCRF-CEM leukemia 55.6% | MOLT-4 leukemia 48%

CCNc1ncnc2c1cnn2C1CCCO1 (centres undefined)
inactive: SK-MEL-2 melanoma 116% | EKVX NSCLC 115% | SN12C renal 103% | UO-31 renal 86% | TK-10 renal 116% | ACHN renal 104% | CCRF-CEM leukemia 87.6% | MOLT-4 leukemia 92.3%

COc1ccc(-c2nc3ccc(-c4nc5ccc(N6CCN(c7ccncc7)CC6)cc5[nH]4)cc3[nH]2)cc1OC
active: SK-MEL-2 melanoma -17%
inactive: EKVX NSCLC 69.2% | SN12C renal 45.2% | UO-31 renal 97.5% | TK-10 renal 101% | CAKI-1 renal 57.5% | A498 renal 61.4% | CCRF-CEM leukemia 21.1% | MOLT-4 leukemia 18.1%

Cc1cc(C)nc(SC2=C(Nc3cccc(Cl)c3C)C(=O)N(Cc3ccccc3)C2=O)n1
inactive: SK-MEL-2 melanoma 69.6% [30 µM] | EKVX NSCLC 47.2% [30 µM] | SN12C renal 70.1% [30 µM] | TK-10 renal 60.5% [30 µM] | ACHN renal 65.2% [30 µM] | CAKI-1 renal 60.8% [30 µM] | A498 renal 40.1% [30 µM] | CCRF-CEM leukemia 26.9% [30 µM]
active: MOLT-4 leukemia 4.41% [30 µM]

N#CN1CCC[C@H]1C(=O)N1CCc2c(-c3[nH]nc4ncccc34)cccc21
inactive: EKVX NSCLC 14.6% | CCRF-CEM leukemia 17.5%
active: SK-MEL-2 melanoma 3.74% | UO-31 renal 2.24% | TK-10 renal -15.6% | ACHN renal 6.01% | CAKI-1 renal -32.8% | A498 renal -36.5% | MOLT-4 leukemia 7.28%
